Consider eight compounds from PubChem BioAssay.

Active and inactive are the calls of the source. Unless noted, how the calls were made is not given here.

The test system of experiment [1] is Wnt5a (protein binding on small-molecule microarray). Briefly: small molecules binding Wnt5a protein – biophysical, small-molecule microarray, 635/667 nm fluorescence, primary screen (AID 1142).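 Further: fluorescence read at 667 nm with signal to noise per printed feature.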 The settings on record: 635 nm fluorescence, higher = more signal.
Experiment [2] in a line: ATP-based viability of Huh7 replicon cells – cell-based, CellTiter-Glo luminescence, basal, 48 h, cytotoxicity control for HCV replication inhibitor project, primary screen (AID 1143).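 Further: Huh7 hepatoma cells carrying a hepatitis C replication reporter with no stimulus; test concentration not given here.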 The settings on record: higher = more signal, called active from +8 up or from −8 down. Background: In antiviral work, replicon cells carry a viral genome segment that copies itself.
Experiment [3] is described as follows: Pseudomonas biofilm growth suppression – PAO1 strain, BacTiter-Glo luminescence, LB-PBS, primary screen (AID 1144). The following applies: P. aeruginosa PAO1 biofilm, 12 h, higher = more signal.
A short description of experiment [4]: basal CRE-LacZ reporter activity in PC12 – cell-based, unstimulated, primary screen (AID 1145). The following applies: no forskolin, luminescence, 4.5 h, higher = more signal, called active from +8 up or from −8 down.
A short description of experiment [5]: forskolin-driven CRE-LacZ activity in PC12 – cell-based, CRE-LacZ reporter, forskolin-stimulated, primary screen (AID 1146).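 Further: PC12 cells with 6xCRE LacZ reporter stimulated by forskolin 10 µM; beta-galactosidase reporter signal reflecting CREB driven transcription.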 The settings on record: luminescence, 4.5 h, higher = more signal, called active from +8 up or from −8 down.
The target in experiment [6] is Streptavidin (Streptomyces avidinii) (UniProt P22629). Briefly: compounds binding control protein streptavidin – biophysical, small-molecule microarray, 635/667 nm fluorescence, artefact control for SMM compound annotation, primary screen (AID 1147).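 Further: signal reflects streptavidin binding to arrayed compounds as a control protein.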 The following applies: higher = more signal.
Chain of Streptavidin (Streptomyces avidinii) (P22629 whole entry, looked up): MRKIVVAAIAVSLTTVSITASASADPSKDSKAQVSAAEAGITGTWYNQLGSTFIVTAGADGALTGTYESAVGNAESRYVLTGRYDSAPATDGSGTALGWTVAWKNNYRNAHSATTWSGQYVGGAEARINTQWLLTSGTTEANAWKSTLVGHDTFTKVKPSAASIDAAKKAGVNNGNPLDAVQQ
A short description of experiment [7]: probe aInhba binding on compound microarray – biochemical, small-molecule microarray, 635/667 nm fluorescence, primary screen (AID 1148).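 Further: score merges 667nm spot fluorescence with signal-to-noise for antibody binding to printed compounds.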 The settings on record: higher = more signal.
Experiment [8] deals with Torsin-1A (Homo sapiens) (UniProt O14656). Briefly: TOR1A wild-type binding on microarray – cell lysate, small-molecule microarray, lysate, 635/667 nm, primary screen (AID 1149). The settings on record: COS7 hTOR1A-WT lysate, 635 nm fluorescence, higher = more signal.
Chain of Torsin-1A (Homo sapiens) (O14656 whole entry, looked up): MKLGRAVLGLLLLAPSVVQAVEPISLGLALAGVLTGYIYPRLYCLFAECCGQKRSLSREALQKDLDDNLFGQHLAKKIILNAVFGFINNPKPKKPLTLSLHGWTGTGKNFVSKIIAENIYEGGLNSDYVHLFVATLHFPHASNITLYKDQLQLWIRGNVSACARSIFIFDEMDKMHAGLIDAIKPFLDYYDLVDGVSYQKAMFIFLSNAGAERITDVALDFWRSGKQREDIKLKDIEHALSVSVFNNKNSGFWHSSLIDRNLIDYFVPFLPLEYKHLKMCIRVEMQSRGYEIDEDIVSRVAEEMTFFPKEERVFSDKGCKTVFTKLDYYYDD
Experiment [9] shares this target. Briefly: torsin A mutant lysate binding on microarrays – cell lysate, small-molecule microarray, COS7 lysate, 635/667 nm fluorescence, primary screen (AID 1150).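 Further: score pools 667 nm emission and signal to noise measuring lysate protein binding.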 The following applies: COS7 hTOR1A mutant lysate, 635 nm fluorescence, higher = more signal.
In experiment [10] the test system is Sonic hedgehog protein (Shh). Briefly: Sonic hedgehog microarray binding compounds – biochemical, small-molecule microarray, 635/667 nm fluorescence, primary screen (AID 1151).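 Further: Shh protein binding to compounds spotted on small-molecule microarray slides; score combines spot fluorescence intensity with signal-to-noise across triplicate slides.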 The settings on record: 635 nm fluorescence, higher = more signal.
Experiment [11] in a line: optical density shifts of acrAB sulA E. coli – strain DRC41, OD650, 48 h, E. coli filamentation inducer project, primary screen (AID 1152).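 Further: E. coli MC1000 strain DRC41 lacking acrAB efflux pump and sulA.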 The settings on record: higher = more signal, called active from +8 up or from −8 down.
Experiment [12] in a line: probe aLefty1 binding on compound microarray – biochemical, small-molecule microarray, 635/667 nm fluorescence, primary screen (AID 1153).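 Further: score merges spot fluorescence with signal-to-noise ratio from the scanned slide images.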 The following applies: higher = more signal.
A short description of experiment [13]: plasmodial surface anion channel blockers, osmotic lysis – cell-based, P. falciparum Indochina, OD700, 1 h, primary screen (AID 1154). The following applies: P. falciparum Indochina infected RBC osmotic lysis, higher = more signal, called active from +8 up or from −8 down.
The nature of experiment [14]: plasmodial surface anion channel blockers, osmotic lysis – cell-based, P. falciparum Indochina, OD700, 2 h, primary screen (AID 1155).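 Further: lysis reports solute entry through the parasite surface anion channel PSAC.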 The settings on record: P. falciparum Indochina infected erythrocytes, higher = more signal, called active from +8 up or from −8 down.
Experiment [15] in a line: changes in parasitized red cell lysis, either direction – P. falciparum Indochina, OD700, 3 h, PSAC antagonist project, primary screen (AID 1156). The following applies: P. falciparum-infected erythrocytes, osmotic lysis, higher = more signal, called active from +8 up or from −8 down.
Experiment [16] can be described thus: plasmodial surface anion channel blockers, osmotic lysis – cell-based, P. falciparum Indochina, OD700, 18 h, primary screen (AID 1157). The settings on record: P. falciparum Indochina infected erythrocytes, osmotic lysis OD700, 18 h; higher = more signal, called active from +8 up or from −8 down.
Experiment [17] is described as follows: S6 kinase pathway phospho-S6 level changes – cell-based, A549, cytoblot, luminescence, serum-stimulated, primary screen (AID 1158).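 Further: serum-stimulated A549 lung adenocarcinoma cells; signal is phosphorylated S6 detected by cytoblot immunostaining with HRP secondary.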 The following applies: 5 h, higher = more signal.
Experiment [18] concerns the target NADPH oxidase 2 (Homo sapiens) (UniProt P04839). Briefly: compounds shifting NOX2 Amplex Red fluorescence – cell-based, HEK293-NOX2, PMA-stimulated, NOX inhibitor project, primary screen (AID 1159). Further: test concentration not given here. The settings on record: 45 min, higher = more signal, called active from +8 up or from −8 down.
Experiment [19] deals with NADPH oxidase 4 (Homo sapiens) (UniProt Q9NPH5). Briefly: compounds shifting NOX4 Amplex Red fluorescence – cell-based, HEK293-NOX4, tetracycline-induced, NOX inhibitor project, primary screen (AID 1160). The settings on record: HEK293-NOX4, Amplex Red H2O2 fluorescence, 45 min; higher = more signal, called active from +8 up or from −8 down.
Chain of NADPH oxidase 4 (Homo sapiens) (Q9NPH5 whole entry, looked up): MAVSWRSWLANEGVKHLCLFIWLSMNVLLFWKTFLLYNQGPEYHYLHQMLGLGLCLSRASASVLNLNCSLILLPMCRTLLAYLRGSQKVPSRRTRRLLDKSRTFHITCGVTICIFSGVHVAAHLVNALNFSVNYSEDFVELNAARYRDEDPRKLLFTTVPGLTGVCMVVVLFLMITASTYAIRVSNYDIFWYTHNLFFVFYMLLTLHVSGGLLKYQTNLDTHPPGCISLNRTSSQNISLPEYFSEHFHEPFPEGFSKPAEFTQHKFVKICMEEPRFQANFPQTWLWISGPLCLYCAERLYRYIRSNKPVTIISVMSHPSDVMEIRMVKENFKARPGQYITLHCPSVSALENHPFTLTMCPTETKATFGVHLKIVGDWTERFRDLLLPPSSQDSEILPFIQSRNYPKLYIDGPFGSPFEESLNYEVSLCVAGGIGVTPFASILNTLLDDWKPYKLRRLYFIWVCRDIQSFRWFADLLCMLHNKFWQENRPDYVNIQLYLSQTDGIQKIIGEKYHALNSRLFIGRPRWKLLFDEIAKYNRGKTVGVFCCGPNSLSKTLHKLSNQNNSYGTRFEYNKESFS
Experiment [20] deals with NADPH oxidase 5 (Homo sapiens) (UniProt Q96PH1). The experiment can be described thus: compounds shifting NOX5 Amplex Red fluorescence – cell-based, HEK293-NOX5, NOX inhibitor project, primary screen (AID 1161). The following applies: HEK293-NOX5, ionomycin, 45 min, higher = more signal.
Chain of NADPH oxidase 5 (Homo sapiens) (Q96PH1 whole entry, looked up): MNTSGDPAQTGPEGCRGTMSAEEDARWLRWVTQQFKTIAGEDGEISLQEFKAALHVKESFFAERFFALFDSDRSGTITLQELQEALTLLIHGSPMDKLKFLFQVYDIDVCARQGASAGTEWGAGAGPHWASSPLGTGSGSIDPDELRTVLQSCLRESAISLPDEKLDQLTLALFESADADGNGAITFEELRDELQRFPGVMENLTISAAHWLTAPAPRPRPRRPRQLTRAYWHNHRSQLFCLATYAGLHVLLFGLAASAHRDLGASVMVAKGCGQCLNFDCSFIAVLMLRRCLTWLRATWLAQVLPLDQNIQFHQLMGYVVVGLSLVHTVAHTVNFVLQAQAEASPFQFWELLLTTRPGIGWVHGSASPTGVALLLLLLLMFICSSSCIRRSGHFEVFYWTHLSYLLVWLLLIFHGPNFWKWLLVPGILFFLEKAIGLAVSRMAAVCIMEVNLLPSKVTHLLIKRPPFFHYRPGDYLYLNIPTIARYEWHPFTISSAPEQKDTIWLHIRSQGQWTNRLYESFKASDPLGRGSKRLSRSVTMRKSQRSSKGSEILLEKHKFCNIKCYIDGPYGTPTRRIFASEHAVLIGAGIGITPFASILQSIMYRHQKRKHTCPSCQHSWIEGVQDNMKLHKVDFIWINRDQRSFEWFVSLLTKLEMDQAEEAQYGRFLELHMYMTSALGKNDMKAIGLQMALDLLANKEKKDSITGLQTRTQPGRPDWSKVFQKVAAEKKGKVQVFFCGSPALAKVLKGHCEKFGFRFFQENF

Chain of NADPH oxidase 2 (Homo sapiens) (P04839 whole entry, looked up): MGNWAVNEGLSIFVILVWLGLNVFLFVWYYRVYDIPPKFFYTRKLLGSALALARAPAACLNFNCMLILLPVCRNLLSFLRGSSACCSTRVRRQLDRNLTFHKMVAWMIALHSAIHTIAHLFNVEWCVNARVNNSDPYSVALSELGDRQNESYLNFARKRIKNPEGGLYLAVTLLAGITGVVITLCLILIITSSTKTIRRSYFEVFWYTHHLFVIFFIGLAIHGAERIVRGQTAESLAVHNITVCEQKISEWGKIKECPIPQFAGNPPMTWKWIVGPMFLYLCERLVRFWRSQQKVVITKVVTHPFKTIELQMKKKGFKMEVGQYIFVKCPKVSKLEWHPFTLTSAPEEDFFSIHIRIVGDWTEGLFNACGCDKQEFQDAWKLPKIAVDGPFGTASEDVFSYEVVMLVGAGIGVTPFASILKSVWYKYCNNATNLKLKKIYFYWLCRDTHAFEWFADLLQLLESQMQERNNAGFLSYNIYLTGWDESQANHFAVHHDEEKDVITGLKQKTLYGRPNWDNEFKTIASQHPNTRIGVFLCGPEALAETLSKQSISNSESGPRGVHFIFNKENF

`CC(C)=CCCC(C)=CCON=C1C[C@@H](O)[C@@H](O)[C@@H]2[C@@H]3C(=O)N(Cc4ccc5c(c4)OCO5)C(=O)[C@@H]3CC[C@@H]12`: the composite z-score in [1] is -0.0188; in experiment [6], 1.19; in [7], -0.0791; with Torsin-1A (Homo sapiens) [8] it was 1.01; with Torsin-1A (Homo sapiens) [9], 0.606; in experiment [10], 0.816. The compound also returned a composite z-score in [12] of 0.0315. Further, the z-score in experiment [2] is -0.292 (inactive); in [3] it was 0.73 (inactive); in [4] it was 0.252 (inactive); in experiment [5] it was 0.217 (inactive); in experiment [11], 0.253 (inactive); in experiment [13], 31.3 (active). Besides, the z-score in experiment [14] was 5.69 (inactive); in experiment [15], 2.24 (inactive); in experiment [16] it was 1.46 (inactive); in experiment [17], -0.274; in experiment [18], -1.3 (inactive); in experiment [19], -0.0437 (inactive). Further, the z-score in experiment [20] is -2.6.
`C=CC[C@@H]1C=C[C@H](ON=C(C)CCN2CCCCc3nc(C)c(C)cc32)[C@@H](CO)O1`: the composite z-score was 0.291 in [1]; -0.208 in experiment [6]; -0.179 in experiment [7]; 2.03 with Torsin-1A (Homo sapiens) [8]; 1.52 with Torsin-1A (Homo sapiens) [9]; 2.05 in [10]. In experiment [12], this compound gave a composite z-score of -0.0547. The z-score in experiment [2] is -1.25 (inactive); in [3], 0.701 (inactive); in experiment [4] it was 1.72 (inactive); in experiment [5] it was 0.578 (inactive); in [11] it was -0.813 (inactive); in experiment [13], 1.07 (inactive). The z-score in [14] is 0.547 (inactive); in experiment [15] it was 0.325 (inactive); in experiment [16], 0.392 (inactive); in [17] it was -0.53; in [18], -0.953 (inactive); in experiment [19] it was -0.352 (inactive). For the same compound, the z-score in experiment [20] is -0.424.
Turning to `CCN(CC)CC(O)CN1CCCCc2nc(C)c(C)cc21` (stereo not given), the composite z-score in [1] was 0.0321; in experiment [6], 0.551; in experiment [7], -0.183; with Torsin-1A (Homo sapiens) [8], 0.57; with Torsin-1A (Homo sapiens) [9], 0.029; in experiment [10] it was 0.261. Further, the composite z-score in [12] is -0.0544. The z-score in experiment [2] was -1.1 (inactive); in [3], -1.67 (inactive); in experiment [4] it was -0.161 (inactive); in experiment [5], -0.71 (inactive); in experiment [11], 0.219 (inactive); in [13], -0.446 (inactive). The z-score in experiment [14] is -1.31 (inactive); in experiment [15], 0.273 (inactive); in experiment [16] it was -1.55 (inactive); in [17], 1.43; in experiment [18] it was 0.776 (inactive); in [19], -0.622 (inactive). Further, in [20], the z-score came to 0.419.
`CC(C)(C)N1C(=O)[C@H]2[C@H]3[C@H](O)[C@H](O)CC(=NOC[C@@H](O)COCc4ccco4)[C@@H]3CC[C@H]2C1=O`: the composite z-score in experiment [1] was 0.0983; in experiment [6], -0.276; in [7] it was -0.101; with Torsin-1A (Homo sapiens) [8], 0.334; with Torsin-1A (Homo sapiens) [9], 0.275; in [10], -0.633. Further, the composite z-score in experiment [12] is 0.211. Further, the z-score in experiment [2] is 0.257 (inactive); in [3] it was -0.579 (inactive); in [4], 1.06 (inactive); in experiment [5] it was 0.279 (inactive); in experiment [11] it was 0.0978 (inactive); in experiment [13], 0.693 (inactive). Also, the z-score in [14] was -0.335 (inactive); in [15], -0.222 (inactive); in [16] it was -0.261 (inactive); in experiment [17] it was -0.151; in experiment [18], 0.725 (inactive); in experiment [19], -1.96 (inactive). Besides, in experiment [20], the z-score is -0.279.
Consider `COc1cccc([C@H]2Oc3ccc(OC)cc3C(=NOCC[C@@H]3C=C[C@H](OC(C)=O)[C@@H](COC(C)=O)O3)[C@@H]2O)c1`, for which the composite z-score in experiment [1] is 0.0377; in [6], -0.112; in experiment [7], -0.154; in the experiment with Torsin-1A (Homo sapiens) [8] it was 0.186; with Torsin-1A (Homo sapiens) [9], 0.273; in [10] it was 0.509. In experiment [12], this compound came in with a composite z-score of -0.18. The z-score in experiment [2] was -0.0868 (inactive); in [3] it was 1.43 (inactive); in experiment [4], 5.08 (inactive); in [5] it was 0.497 (inactive); in experiment [11], -1.05 (inactive); in experiment [13], 1.16 (inactive). In addition, the z-score in [14] was 0.236 (inactive); in [15], -0.125 (inactive); in experiment [16], 0.416 (inactive); in experiment [17], -1.04; in experiment [18], 0.511 (inactive); in experiment [19], 1.03 (inactive). Further, the z-score in experiment [20] was -0.14.
Take `CC(CCC(=O)OC[C@H]1O[C@H](C#Cc2ccccc2)C=C[C@@H]1Oc1ccc(C)cc1)=NOC(C)CN1CCCc2nc(C)c(C)cc21` (stereo not given in full): the composite z-score is 0.0127 in experiment [1]; 0.727 in [6]; -0.0259 in [7]; 0.313 with Torsin-1A (Homo sapiens) [8]; -0.0361 in the experiment with Torsin-1A (Homo sapiens) [9]; 0.298 in experiment [10]. The same compound returned a composite z-score in experiment [12] of 0.106. Also, the z-score was -0.386 (inactive) in experiment [2]; 0.0692 (inactive) in [3]; 0.336 (inactive) in [4]; 0.51 (inactive) in [5]; -0.651 (inactive) in [11]; 5.4 (inactive) in experiment [13]. Further, the z-score in experiment [14] is 0.859 (inactive); in experiment [15], 0.785 (inactive); in experiment [16], 0.735 (inactive); in experiment [17] it was -0.624; in experiment [18], -0.866 (inactive); in [19], -0.435 (inactive). The z-score in experiment [20] is -0.297.
For the compound `COc1ccc(O[C@H]2C=C[C@@H](c3ccccc3)O[C@@H]2CO)cc1`, the composite z-score in experiment [1] is 0.0263; in experiment [6], 0.145; in experiment [7], -0.0412; with Torsin-1A (Homo sapiens) [8], 0.139; in the experiment with Torsin-1A (Homo sapiens) [9], 0.153; in [10], 0.507. The composite z-score in experiment [12] is -0.0501. Also, the z-score in experiment [2] is -1.12 (inactive); in experiment [3], 0.584 (inactive); in experiment [4] it was -0.617 (inactive); in experiment [5] it was -0.265 (inactive); in [11], 0.0426 (inactive); in [13], 2.91 (inactive). Besides, the z-score in experiment [14] was 1.29 (inactive); in experiment [15], -0.0071 (inactive); in experiment [16], 0.64 (inactive); in [17], -0.781; in experiment [18], -0.242 (inactive); in [19], -0.634 (inactive). In experiment [20], the z-score is -2.07.
On to `COC(=O)CC=C[C@@H](C)[C@@H](C=NOC[C@@H](C)[C@H](OCc1ccccc1)C(C)C)OC`, for which the composite z-score in [1] is 0.0814; in experiment [6] it was -0.437; in [7], -0.161; in the experiment with Torsin-1A (Homo sapiens) [8], 0.155; with Torsin-1A (Homo sapiens) [9], -0.0103; in [10] it was 0.359. The composite z-score in experiment [12] is -0.29. Besides, the z-score in experiment [2] was -0.112 (inactive); in [3], -0.0142 (inactive); in experiment [4], 0.848 (inactive); in experiment [5], 0.0112 (inactive); in experiment [11], 0.14 (inactive); in experiment [13] it was 2.17 (inactive). Besides, the z-score in [14] is 0.319 (inactive); in experiment [15], -0.728 (inactive); in [16] it was -0.0741 (inactive); in [17], 0.391; in experiment [18] it was 0.64 (inactive); in experiment [19] it was -0.614 (inactive). Further, in [20], the z-score was -2.2.
